Compounds with a hit are over-represented: about 5.9% of the library has one in this group of screens.
KB-V1 cytotox = kills drug-selected multidrug resistant KB-V1 cells; KB-V1 MDR cells viability, CellTiter-Glo, 72 h; AID 1347076; Potency, µM (doses to about 46.1 µM), most hits filed as cytotoxic; 400,000 compounds, 3.4% hits; further: on the % scale 0 is the no-effect control and ±100 the full control effect; nearly all actives have a fitted effect of over 60% in size
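In this primary screen, KB-V1 cells overexpressing P-gp are incubated with library compounds (lowest to highest concentration) for 72 h at 37 degrees C before a luminescent ATP viability read.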
ATXN2 expr inh = ATXN2 expression inhibition. 360,000 compounds, 0.72% hits. HEK-293 ATXN2-luciferase reporter, luminescence, 24 h. AID 1745845. Potency, µM (highest dose often 57 µM), inactives show at the highest dose activity change, negative = inhibition, usual class: inhibitors; further: on the % scale 0 is the no-effect control and ±100 the full control effect; nearly all actives have a fitted effect of over 55% in size
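ATXN2-luciferase reporter cells (luciferase flanked by upstream and downstream ATXN2 gene portions) were treated 24 h at 37 °C with compounds at up to 57 uM. SteadyGlo luminescence gave expression; GF-AFC fluorescence gave viability.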
HepG2 tox-1 = kills HepG2 cells in TGF-b inhibitor counter-screen. 410,000 compounds, 0.76% hits. HepG2 CAGA-GFP viability, ATP luminescence, 18 h. AID 588856. Potency, µM (top dose mostly 46.1 µM), inactives show at the highest dose activity change, negative = cytotoxicity, most hits filed as cytotoxic
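HepG2 CAGA-GFP cells (1000/well, DMEM with 1% FBS) received compound, then TGF-beta at 500 pg/mL final, and were incubated 18 hours at 37 degrees C. Viability was read by CellTiter-Glo luminescence. Media-only wells were set as complete cell-killing and DMSO as no toxicity.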
KB-3-1 cytotox = kills parental KB-3-1 adenocarcinoma cells. Potency, µM (titrated, usually from 46.1 µM), hits mostly cytotoxic. KB-3-1 viability, CellTiter-Glo ATP luminescence, 72 h. 400,000 compounds, 1.4% hits; further: on the % scale 0 is the no-effect control and ±100 the full control effect; nearly all actives have a fitted effect of over 60% in size
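KB-3-1 parental drug-naive adenocarcinoma cells in DMEM/10% FBS, incubated 72 h at 37 C with pin-transferred compounds across a concentration series. Viability by CellTiter-Glo luminescence; concentration-response curves fitted after normalization.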
ATXN viability = viability counter-screen for ATXN expression inhibitors. S2 cells (HEK-293 line with an ATXN2-luciferase reporter) viability, CellTiter-Fluor protease fluorescence, 24 h. Potency, µM (top dose mostly 56.7 µM), usual class: cytotoxic. 400,000 compounds, 0.49% hits; further: nearly all actives have a fitted effect of over 40% in size
TGFb inhibitor = blocks TGF-b signaling; HepG2 CAGA-GFP TGF-b/SMAD3 reporter, GFP fluorescence, 18 h; TGF-beta stimulated, 500 pg/mL final; Potency, µM (series often up to 46.1 µM), without a hit: at the top dose activity, negative = inhibition, usual class: inhibitors; 410,000 compounds, 1.2% hits; further: on the % scale 0 is the no-effect control and ±100 the full control effect; nearly all actives have a fitted effect of over 65% in size
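TGF-beta reporter screen: HEPG2 CAGA-GFP, 1% FBS, 500 pg/mL TGF-beta final, 18 h; per-cell GFP summed per well; curves fitted and categorized by class.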
TGFb CAGA inh = TGF-b pathway inhibition, cherry-pick retest; shares compounds with TGFb inhibitor; HepG2 CAGA-GFP TGF-b reporter, GFP fluorescence, 18 h; cells stimulated with TGF-beta, 500 pg/mL; Potency, µM (top dose mostly 46.1 µM), for the others: at the highest dose activity, negative = inhibition, hits mostly inhibitors; 1,600 compounds, 63% hits; further: on the % scale 0 is the no-effect control and ±100 the full control effect; nearly all actives have a fitted effect of over 65% in size
HepG2 tox-2 = counter-screen for TGF-b inhibitors: cytotoxicity in HepG2 cells; shares compounds with TGFb inhibitor; HepG2 CAGA-GFP viability, ATP luminescence, 18 h; cells stimulated with TGF-beta, 500 pg/mL; Potency, µM (highest dose often 46.1 µM), without a hit: at the highest dose activity, negative = cytotoxicity, actives largely listed as inhibitors; 1,600 compounds, 27% hits; AID 720535; further: on the % scale 0 is the no-effect control and ±100 the full control effect; nearly all actives have a fitted effect of over 70% in size
CCL64 TGFb inh = blocks TGF-b signaling in CCL64 reporter cells | shares compounds with TGFb inhibitor | CCL64 CAGA-GFP reporter, TGF-b stimulated, GFP fluorescence, 18 h | Potency, µM (series often up to 46.1 µM), inactives show at the top dose activity, negative = inhibition, actives largely listed as inhibitors | 1,600 compounds, 41% hits | AID 720536; further: nearly all actives have a fitted effect of over 65% in size
COP TGFb inh = validation of TGF-b inhibitors in HepG2 COP promoter reporter; AID 720537; shares compounds with TGFb inhibitor; 1,600 compounds, 3% hits; Potency, µM (highest dose often 46.1 µM), for inactives: at the top dose activity, negative = inhibition, usual class: inhibitors; HepG2 COP-GFP TGF-b reporter, GFP fluorescence, 18 h; cells stimulated by added recombinant TGF-beta; further: nearly all actives have a fitted effect of over 70% in size
* = called active by the depositor; i = inactive; ? = inconclusive; · = no result given. The call rests on the fitted dose curve; in most records, active means well fitted curve in the direction sought with a large enough effect; inconclusive means small, poorly fitted or top-dose-only effect, or another doubt; inactive means no such curve, though single readings can be large; an effect the other way counts as inactive or inconclusive. Potency means the concentration at half of the fitted maximal effect.

SMILES	KB-V1 cytotox	ATXN2 expr inh	HepG2 tox-1	KB-3-1 cytotox	ATXN viability	TGFb inhibitor	TGFb CAGA inh	HepG2 tox-2	CCL64 TGFb inh	COP TGFb inh
COc1ccc(-c2cc(N)n(S(=O)(=O)c3c(F)c(F)c(F)c(F)c3F)n2)cc1OC	9.2µM*	7.94µM*	8.91µM*	10.3µM*	10µM*	3.98µM*	2.59µM*	8.2µM*	2.91µM*	?
O=C1Cc2cc(S(=O)(=O)N3CCN(c4ccc(Br)cc4)CC3)ccc2N1	i	·	·	i	·	·	·	·	·	·
COc1ccc(S(=O)(=O)Nc2cc(Sc3ncn[nH]3)c(O)c3ccccc23)cc1	·	·	3.55µM*	·	·	3.16µM*	11.6µM*	?	2.59µM*	?
Cc1ccc(-c2cn3nc(N4CCCC(C(=O)NCc5ccc(F)cc5)C4)sc3n2)cc1 (stereo not drawn)	i	·	2.5%	i	·	-15.6%	·	·	·	·
CCOC(=O)c1c(C)oc2c1C(=O)c1ccccc1C2=O	i	?	5.01µM*	?	i	5.01µM*	5.17µM*	5.8µM*	4.61µM*	16.4µM*
CCc1c(C(=O)Nc2ccccc2C(N)=O)csc1C	i	97.5%	0.0%	i	i	-28.4%	·	·	·	·
CCOC(=O)Cn1c(=O)n(-c2ccccc2OC)c2nc(-c3ccc(C(C)C)cc3)nc(C(N)=O)c21	i	7.5%	0.0%	i	i	15.5%	·	·	·	·
CCC1=Nc2cc(C(=O)NCC3CCCO3)ccc2Sc2ccc(Br)cc21 (stereo not drawn)	6.51µM*	·	-15.9%	6.51µM*	?	11.2µM*	18.4µM*	-1.5%	?	4.4%
Cc1cccc(CS(=O)(=O)c2ncc(Cl)c(C(=O)NCc3ccc4c(c3)OCO4)n2)c1	i	·	14.1µM*	i	?	7.94µM*	5.8µM*	13µM*	2.91µM*	?
CCN1CCN(c2ccc(S(=O)(=O)N3CCCCC3)cc2NC(=O)c2ccc([N+](=O)[O-])s2)CC1	?	25.1µM*	-43.3%	?	?	8.91µM*	16.4µM*	?	?	?
Cc1cccnc1C(NC(=O)C1CCN(Cc2ccc(Cl)cc2)CC1)c1ccccc1 (stereo not drawn)	i	-18.4%	-17.9%	i	i	15.6%	·	·	·	·
CCc1ccc2oc(C(=O)Nc3cccc(C(F)(F)F)c3)cc(=O)c2c1	i	-8.9%	5.3%	i	i	-1.1%	·	·	·	·

Bioassay records from PubChem.
